Results as given in PubChem BioAssay AID2599 (Sanford-Burnham Center for Chemical Genomics, 2010).
Among all 330,000 compounds or so, about 5,800 (1.8%) were called active.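 The calls were made as follows: active = inhibition above about 50% at the single tested dose (limit read from the data); inactive = the rest.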 The entries come from a sample that favours actives as a whole.

These compounds were tested against Sentrin-specific protease 6 (Homo sapiens) (UniProt Q9GZR1) (assay: SENP6 protease inhibitors, primary screen, biochemical, luminescence, uHTS (AID 2599;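 also: plate controls were DMSO wells with enzyme for no effect and DMSO wells lacking enzyme for full effect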)). Conditions: Recombinant SENP6 catalytic domain, aminoluciferin luminescence; at 10 µM; hits give high values.
Sentrin-specific protease 6 (Homo sapiens), sequence (Q9GZR1 628-1112 limits assumed): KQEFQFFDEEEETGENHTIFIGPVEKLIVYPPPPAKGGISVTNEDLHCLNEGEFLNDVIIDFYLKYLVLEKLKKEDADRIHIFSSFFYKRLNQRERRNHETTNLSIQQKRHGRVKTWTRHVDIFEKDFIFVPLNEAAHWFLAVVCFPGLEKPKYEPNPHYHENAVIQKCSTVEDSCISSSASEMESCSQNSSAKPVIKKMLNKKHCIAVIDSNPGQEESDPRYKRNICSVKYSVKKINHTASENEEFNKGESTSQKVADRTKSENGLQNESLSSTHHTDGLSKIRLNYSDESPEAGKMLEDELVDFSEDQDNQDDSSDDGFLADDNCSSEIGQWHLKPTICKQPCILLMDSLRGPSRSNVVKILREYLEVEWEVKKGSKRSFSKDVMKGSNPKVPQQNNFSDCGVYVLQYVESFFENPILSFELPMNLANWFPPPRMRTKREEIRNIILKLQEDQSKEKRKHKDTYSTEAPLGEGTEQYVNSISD

inhibition, inactive:
COc1ccc(NC(=O)CS(=O)(=O)c2ccccc2)cc1 13.2%, COc1ccccc1-n1c(-c2cc(-c3ccco3)[nH]n2)n[nH]c1=S 8.36%, COc1cc(/C=C2\Oc3ccc(C#Cc4ccc(O)cc4)cc3C2=O)cc(OC)c1 -11.5%, O=C(O)c1c(NC(=O)N2CCCC2)sc2c1CCCC2 9.21%, COc1ccc(C(=O)Nc2cccc(NC(=O)c3ccc(OC)cc3OC)n2)c(OC)c1 -18%, COc1ccc(C(=O)NCC(=O)N/N=C/c2ccc([N+](=O)[O-])s2)cc1OC 48.9%, COc1cccc(NC(=O)COC(=O)c2ccc3ccccc3n2)c1 -3.74%, Clc1ccc(COn2c(-c3ccc(Cl)cc3Cl)nc3ncccc32)cc1 3.31%, COc1ccccc1-c1nnc(NC(=O)c2ccc3ncsc3c2)o1 -1.73%, CCOc1ccc(NC(=O)CCC(=O)NNC(=O)NC2CCCCC2)cc1 -9.85%, COC(=O)c1ccc(/C=C/c2c(-c3ccc(OC)cc3)sc3ccccc23)cc1 17.2%, CCCc1ccc(OCCNC(=O)c2ccco2)cc1 14.5%, Cc1ccc2c(c1)N(C(=O)CCC(=O)N1CCc3ccccc3C1)CCO2 10.2%, Cc1ccc(-c2nc(-c3cccnc3)sc2CC(=O)Nc2ccc(C)c(Cl)c2)cc1 -22%, COc1ccc(-c2csc(Cc3nc(O)cs3)n2)cc1 25.6%, COC(=O)c1ccc(NCC(=O)N2CCCCCC2)cc1 -9.61%, C=CCOc1ccc(/C=N/NC(=O)C(C)Sc2ccccn2)cc1OCC (centres undefined) -0.571%, COc1ccc(/C=C2\SC(=S)N(CC(=O)NNC(=O)c3ccncc3)C2=O)cc1 -3.66%, CC1(C)CC(=O)C=C(NCc2ccncc2)C1 11.9%, O=C(Nc1nccs1)C1CCN(S(=O)(=O)c2ccc(Cl)c(C(F)(F)F)c2)CC1 -4.6%, CCc1cccc(C)c1NC(=O)COC(=O)Cc1ccsc1 -15.1%, CC(OC(=O)C1CC(=O)N(Cc2ccccc2)C1)C(=O)Nc1ccccc1[N+](=O)[O-] (centres undefined) -19.9%, CCCOc1ccc(N2C(=O)CC(N(CCc3ccc(S(N)(=O)=O)cc3)C(C)=O)C2=O)cc1 (centres undefined) -12.7%, COC(=O)c1ccccc1NC(=O)C1(S(=O)(=O)c2ccc(Cl)cc2)CC1 16.9%, Cc1coc(C)c1C(=O)CC1(O)C(=O)N(C)c2ccc(Cl)cc21 (centres undefined) 0.041%, Cc1ccc(-c2nc(-c3ccncc3)no2)c(C)c1 49.8%, O=C(COC(=O)c1c2c(nc3ccccc13)CCCC2)c1ccc(Br)s1 -21.7%, CC(=O)Oc1cccc(C(=O)Nc2ccccc2NC(=O)c2cccc(OC(C)=O)c2)c1 7.29%, O=C(OCC(=O)N1CCCC1)c1ccco1 -23.3%, COc1ccc(CCNC(=O)COC(=O)Cc2ccccc2F)cc1 0.819%, O=C(CN1CCN(c2ccccc2F)CC1)c1ccc2c(c1)OCO2 -2.86%, COc1ccc(OC)c(/C=C/C(=O)c2ccc3c(c2)OCO3)c1 -8.22%, Cc1ccc2nc(N3CCN(C(=O)c4ccco4)CC3)sc2c1 -9.94%, COc1ccc(C(=O)O/N=C(\N)c2ccccn2)cc1[N+](=O)[O-] 13%, CCN(c1ccccc1)S(=O)(=O)c1cccc(C(=O)NCc2ccccc2CN2CCOCC2)c1 -16.6%, COc1ccc(OCC(=O)Nc2ccc(NC(=O)c3ccco3)c(C)c2)cc1 -34.6%, O=C(O)CS/C(=C\c1ccc(F)cc1)c1nc2ccccc2s1 -11.1%, O=S(=O)(Nc1ccc2nc(N3CCOCC3)sc2c1)c1ccccc1 -2.51%, CCN1C(=O)c2cccc3c(S(=O)(=O)Nc4ccccc4O)ccc1c23 -9.84%, Cc1cccc(C(=O)OCC(=O)Nc2ccc(F)cc2)c1 -14%, Cc1ccc(S(=O)(=O)N2CCOCC2)cc1C(=O)OC1CCCCC1=O (centres undefined) 7.83%, O=C(Nc1ccc(Cl)cc1)Nc1ccc(C(=O)N2CCOCC2)cc1 -8.3%, C/C(=N\NC(=O)CSc1nc2ccccc2c(=O)n1-c1ccccc1C)c1cccs1 6.68%, O=C(/C=N/O)Nc1ccccc1 -8.91%, O=C(COC(=O)c1ccccc1Cl)NC1CCCCCCC1 -12.9%, Cc1ccc(Nc2ncnc3c2cnn3C)c(C)c1 14.7%, O=C(/C=C/NCc1ccc(F)cc1)c1ccccc1 -0.568%, Cc1ccc(NC(=O)CN(C)CC(=O)Nc2cccc(F)c2)cc1[N+](=O)[O-] -3.74%, CCOC(=O)CSc1nnc(-c2ccc([N+](=O)[O-])cc2)o1 2.93%, CCc1noc(C)c1C(=O)Nc1nc(-c2ccccc2)cs1 -13.3%, CCOC(=O)C1CCN(C(=O)CN2C(=O)c3cccnc3Oc3ccc(C)cc32)CC1 -14.4%, CCNC(=O)CC1C(=O)N(c2ccc(OC)cc2)C(=O)N1CCOC (centres undefined) -17.8%, CCCCCc1ccc(-c2ccc(OCC)cc2)nc1 -5.2%, Cc1ccc2nc(/C(C#N)=C\c3ccc(OC(=O)c4cccs4)cc3)[nH]c2c1 -7.94%, CC(C)C(=O)NCC(c1cccs1)S(=O)(=O)c1ccc(F)cc1 (centres undefined) -1.5%, O=C(O)c1ccc2c(c1)C(=O)N(NC(=O)c1ccc(O)cc1)C2=O -2.08%, CCOc1ccc(OCC)c(NC(=O)CSc2nnc(Cn3cnc4ccccc43)n2C)c1 3.46%, Cc1ccc(C(=O)c2c(NC(=O)c3ccccc3)sc(C)c2C)cc1 -6.69%, CC(C(=O)N1CCc2ccccc21)N(C)CC(=O)Nc1ccc(F)cc1 (centres undefined) -18.7%, CN(C(=O)c1cccc(NC(=O)C2CCN(C(=O)OC(C)(C)C)CC2)c1)C1CCC1 -7.07%, C/C=C/c1ccc(OCC(O)CN2CCCCCCC2)c(OC)c1 (centres undefined) 1.7%, O=C(N/N=C/c1cccnc1)c1ccc(NC(=O)c2ccc(F)cc2)cc1 -21.5%, O=C(c1ccc(NS(=O)(=O)c2ccc3[nH]c(=O)[nH]c3c2)cc1)N1CCCCC1 -7.59%, CC(NC(=O)C1CCC(CNc2c(N3CCOCC3)c(=O)c2=O)CC1)c1ccccc1 (centres undefined) -0.949%, CC(C)c1ccc(C(=O)OC2CCOC2=O)cc1 (centres undefined) -5.48%, O=C1COc2ccc(S(=O)(=O)Nc3ccc(OC(F)(F)F)cc3)cc2N1 -6.08%, Cc1ccc(O)c(CCc2ccccc2)n1 8.36%, Cn1nc(-c2ccccc2)c(-c2nc(-c3ccc(Cl)cc3)no2)c1Cl 3.33%, CC(=O)Oc1ccc2c(=O)oc(-c3ccc([N+](=O)[O-])cc3)nc2c1 32.4%, COC(=O)C1=C(C)N(Cc2ccccc2)C(=NCCCOC(C)C)N[C@H]1c1ccccc1 -15.2%, CCN(CC)c1ccc(/C=N/NC(=O)CNC(=O)c2cccs2)cc1 -14.6%, CC(C)(C)CC(C)(C)NCC(O)COCCOc1ccc(Br)cc1 (centres undefined) 9.07%, COC(=O)N/N=C/c1ccc(/C=N/NC(=O)OC)cc1 -17.5%, COc1cccc(N2CC(NC(=O)c3ccc4ccccc4c3)CC2=O)c1 (centres undefined) -9.84%, COc1cccc(NC(=O)N2CCC(NC(=O)C(Cc3cccc(C)c3)NC(C)=O)CC2)c1 (centres undefined) 20.6%, COc1ccc(N2CCN(CCCNC(=O)C3CCN(S(=O)(=O)N4CCOCC4)CC3)CC2)cc1 8.09%, NC(=O)Cc1nc2scc(-c3ccc(Cl)cc3)c2c(=O)[nH]1 -10.5%, CCSC1=NCCN1S(=O)(=O)c1ccc(F)cc1 -6.19%, O=C(NC(=S)Nc1ccc(Br)cc1F)C1CCCCC1 -12.9%

inhibition, active:
CCN1CC=C2C(C#N)=C(N)C(C#N)(C#N)[C@H](c3ccoc3)[C@H]2C1 72.9%, N#Cc1c(N2CCCCC2)nc(N)c2c(N)nc(SCC(=O)O)cc12 74.6%, O=C(c1cnn2ccccc12)N1CCc2ccccc21 51%, O=C(Nc1ccc(F)cc1)c1cc2c(s1)CCCC2 89%, COc1ccc(C(=O)Nc2ccc3c(c2)OCO3)cc1OC 80.8%, Cc1nc(NC(=O)c2ccc3c(c2)OCCO3)ccc1Br 70.9%, O=c1[nH]c(CCl)nc2cc(-c3ccc(Cl)cc3)sc12 94.6%, CN(CC(=O)Nc1ccc(Cl)cc1)C(=O)CNC(=O)c1ccc2ccccc2c1 64.9%, O=C(Cc1nc2ccccc2[nH]c1=O)c1ccc(Cl)cc1 50.3%, O=C(c1ccc(CSc2ccccc2)cc1)N1CCCCCC1 80.6%, COc1ccc(/C=N/Nc2ccccc2C(=O)O)cc1 93.1%, CCCCOc1ccc(-c2nnc(-c3ccco3)o2)cc1 67.2%, Cc1c(C(=O)Nc2ccccn2)oc2ccc(Br)cc12 56.3%, O=C(Nc1ccc(C2CC2(Cl)Cl)cc1)c1cccc([N+](=O)[O-])c1 (centres undefined) 76.9%, c1csc(-c2nc(-c3ccncc3)no2)c1 60.3%, CCOc1ccc(C(=O)Nc2cccc(SC)c2)cc1 91.4%, COc1ccc(C(=O)Nc2ccccc2C(=O)N/N=C/c2ccc(O)c(OC)c2)cc1 98.7%, O=[N+]([O-])c1ccc(C=Nc2ccc(Cl)cc2Cl)s1 57.5%, CC(=O)Nc1ccc(/C=N/NC(=O)c2cccs2)cc1 58.1%, COc1ccc(-c2cc3ccc(OCc4nn[nH]n4)cc3oc2=O)cc1 68.8%
